Experimental findings from PMC7862700, “An all-to-all approach to the identification of sequence-specific readers for epigenetic DNA modifications on cytosine” are described below.

Assay in all cases: DAPPL (digital affinity profiling via proximity ligation, sequencing); 10 mM Tris-HCl pH 7.5, 50 mM NaCl, 1 mM DTT, 4% glycerol, room temperature, 30 min; GST-TFs on glutathione beads, 16-mer random dsDNA library, 0.1% formaldehyde crosslink after washing; high values mean tight binding
For one experiment, the target named is HSF1 (Homo sapiens, UniProt Q00613 1-529). To be noted: protein: recombinant; tags: N-terminal GST; chain copies: 3; dsDNA, one strand shown. The essentials:
(§1)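 A tag-only sample was pooled with DNA-barcoded human transcription factors that had been expressed in yeast as GST fusions and captured on glutathione beads. The pools were incubated for 30 min at room temperature with 200 nmole of a random double-stranded 16-mer DNA library in Tris/NaCl/DTT/glycerol buffer, then washed, crosslinked with 0.1% formaldehyde, proximity-ligated (BsaI/T4 ligase, 1 h, 37 °C), PCR-amplified and sequenced on an Illumina NextSeq500. Binding signal is each hexamer's read frequency for a factor divided by its frequency for the tag-only sample.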

In another experiment the target is T1, SPIC (Homo sapiens, UniProt Q8N5J4 1-248).
T1 sequence: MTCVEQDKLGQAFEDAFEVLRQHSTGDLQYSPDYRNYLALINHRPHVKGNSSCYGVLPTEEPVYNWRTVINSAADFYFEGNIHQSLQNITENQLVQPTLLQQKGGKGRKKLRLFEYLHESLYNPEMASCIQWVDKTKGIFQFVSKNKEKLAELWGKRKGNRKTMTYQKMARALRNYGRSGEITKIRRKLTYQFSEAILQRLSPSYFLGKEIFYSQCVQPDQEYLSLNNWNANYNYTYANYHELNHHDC
Particulars: protein: recombinant; tags: N-terminal GST; dsDNA, one strand shown. The method, boiled down: as §1

The target in a further experiment is CRX (Homo sapiens, UniProt O43186 1-299). Particulars: protein: recombinant; tags: N-terminal GST; dsDNA, one strand shown. The method, boiled down: as §1
CRX, sequence (O43186 whole entry): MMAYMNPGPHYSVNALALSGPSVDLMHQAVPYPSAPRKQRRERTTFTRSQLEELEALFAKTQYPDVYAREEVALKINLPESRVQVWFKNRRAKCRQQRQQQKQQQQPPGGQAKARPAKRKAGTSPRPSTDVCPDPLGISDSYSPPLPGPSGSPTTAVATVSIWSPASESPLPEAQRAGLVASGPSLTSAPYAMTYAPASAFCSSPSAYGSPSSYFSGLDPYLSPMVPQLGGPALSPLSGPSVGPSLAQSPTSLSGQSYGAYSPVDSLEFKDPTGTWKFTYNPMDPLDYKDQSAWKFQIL
In a further experiment the target is T2, ELK1 (Homo sapiens, UniProt P19419 1-428).
T2 sequence: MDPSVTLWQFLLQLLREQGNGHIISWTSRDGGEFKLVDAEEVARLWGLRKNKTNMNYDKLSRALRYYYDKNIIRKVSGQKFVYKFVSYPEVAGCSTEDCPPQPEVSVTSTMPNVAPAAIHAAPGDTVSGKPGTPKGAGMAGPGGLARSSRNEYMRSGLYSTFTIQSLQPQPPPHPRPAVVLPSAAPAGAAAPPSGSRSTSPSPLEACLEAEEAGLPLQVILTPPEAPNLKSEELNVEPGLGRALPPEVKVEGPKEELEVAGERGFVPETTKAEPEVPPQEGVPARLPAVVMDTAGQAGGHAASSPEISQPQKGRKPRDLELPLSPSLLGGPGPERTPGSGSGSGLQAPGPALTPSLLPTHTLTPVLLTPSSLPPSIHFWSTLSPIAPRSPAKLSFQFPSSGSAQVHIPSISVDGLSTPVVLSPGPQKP
To be noted: protein: recombinant; tags: N-terminal GST; dsDNA, one strand shown. The essentials: as §1

Another experiment has as its target T3, GABPA (Homo sapiens, UniProt Q06546 1-454).
T3 sequence: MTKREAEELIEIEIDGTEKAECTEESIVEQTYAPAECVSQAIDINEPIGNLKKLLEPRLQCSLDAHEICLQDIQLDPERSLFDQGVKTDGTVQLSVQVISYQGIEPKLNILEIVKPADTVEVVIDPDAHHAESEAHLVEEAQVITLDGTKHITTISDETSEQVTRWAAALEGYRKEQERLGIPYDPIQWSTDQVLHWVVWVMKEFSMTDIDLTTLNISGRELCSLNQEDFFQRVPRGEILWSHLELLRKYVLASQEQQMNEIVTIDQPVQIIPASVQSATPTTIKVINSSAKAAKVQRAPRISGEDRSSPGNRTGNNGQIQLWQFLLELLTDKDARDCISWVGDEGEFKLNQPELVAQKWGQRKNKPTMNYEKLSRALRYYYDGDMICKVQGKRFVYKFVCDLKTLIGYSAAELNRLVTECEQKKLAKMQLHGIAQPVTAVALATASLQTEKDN
Particulars: protein: recombinant; tags: N-terminal GST; dsDNA, one strand shown. The essentials:
as §1

Another experiment deals with T4, ELK3 (Homo sapiens, UniProt P41970 1-407).
T4 sequence: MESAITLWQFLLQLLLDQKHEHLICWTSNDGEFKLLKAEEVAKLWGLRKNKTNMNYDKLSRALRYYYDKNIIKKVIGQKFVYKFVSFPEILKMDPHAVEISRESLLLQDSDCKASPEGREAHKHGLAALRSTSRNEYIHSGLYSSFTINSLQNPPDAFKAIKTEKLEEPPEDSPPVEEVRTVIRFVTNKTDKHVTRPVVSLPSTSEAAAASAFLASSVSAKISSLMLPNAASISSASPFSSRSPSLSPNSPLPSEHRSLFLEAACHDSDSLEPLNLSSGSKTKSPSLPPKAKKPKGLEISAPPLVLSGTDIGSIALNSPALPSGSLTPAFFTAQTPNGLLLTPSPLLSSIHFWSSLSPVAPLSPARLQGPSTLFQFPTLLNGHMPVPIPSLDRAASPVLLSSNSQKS
Particulars: protein: recombinant; tags: N-terminal GST; dsDNA, one strand shown. The essentials: as §1

In a further experiment the target is T5, FEV (Homo sapiens, UniProt Q99581 1-238).
T5 sequence: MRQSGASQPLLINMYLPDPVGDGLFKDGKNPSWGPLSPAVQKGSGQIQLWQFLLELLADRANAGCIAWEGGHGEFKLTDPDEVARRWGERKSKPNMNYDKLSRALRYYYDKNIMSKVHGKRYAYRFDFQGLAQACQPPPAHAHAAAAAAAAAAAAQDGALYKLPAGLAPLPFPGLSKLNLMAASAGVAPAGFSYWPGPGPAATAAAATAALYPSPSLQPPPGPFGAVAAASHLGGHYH
To be noted: protein: recombinant; tags: N-terminal GST; dsDNA, one strand shown. The method, boiled down: as §1

The next experiment deals with T6, ELK4 (Homo sapiens, UniProt P28324-2 1-405).
T6 sequence: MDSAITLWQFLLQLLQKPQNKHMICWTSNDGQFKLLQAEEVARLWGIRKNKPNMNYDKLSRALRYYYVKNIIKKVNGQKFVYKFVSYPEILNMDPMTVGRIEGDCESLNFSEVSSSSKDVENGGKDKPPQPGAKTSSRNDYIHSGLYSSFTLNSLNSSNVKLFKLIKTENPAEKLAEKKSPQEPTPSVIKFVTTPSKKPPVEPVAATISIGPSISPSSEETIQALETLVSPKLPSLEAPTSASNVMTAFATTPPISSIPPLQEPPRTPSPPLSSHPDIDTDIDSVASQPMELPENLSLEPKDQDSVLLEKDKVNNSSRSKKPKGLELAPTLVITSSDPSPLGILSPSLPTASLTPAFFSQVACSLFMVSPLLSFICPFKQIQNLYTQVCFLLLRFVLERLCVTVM
Particulars: protein: recombinant; tags: N-terminal GST; dsDNA, one strand shown. The method, boiled down: as §1

The next experiment deals with T7, ETV2 (Homo sapiens, UniProt O00321 1-342).
T7 sequence: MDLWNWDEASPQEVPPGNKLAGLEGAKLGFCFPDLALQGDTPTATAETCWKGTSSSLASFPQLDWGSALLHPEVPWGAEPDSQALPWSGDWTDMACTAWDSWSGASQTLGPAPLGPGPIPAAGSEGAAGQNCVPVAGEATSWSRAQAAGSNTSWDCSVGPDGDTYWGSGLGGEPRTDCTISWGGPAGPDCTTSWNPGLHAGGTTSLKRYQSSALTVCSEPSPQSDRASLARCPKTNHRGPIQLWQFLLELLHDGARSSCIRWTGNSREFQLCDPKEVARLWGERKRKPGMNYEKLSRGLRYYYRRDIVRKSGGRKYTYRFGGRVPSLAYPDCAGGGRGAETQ
Particulars: protein: recombinant; tags: N-terminal GST; dsDNA, one strand shown. The essentials:
as §1

The target in another experiment is T8, ELF3 (Homo sapiens, UniProt P78545 1-371).
T8 sequence: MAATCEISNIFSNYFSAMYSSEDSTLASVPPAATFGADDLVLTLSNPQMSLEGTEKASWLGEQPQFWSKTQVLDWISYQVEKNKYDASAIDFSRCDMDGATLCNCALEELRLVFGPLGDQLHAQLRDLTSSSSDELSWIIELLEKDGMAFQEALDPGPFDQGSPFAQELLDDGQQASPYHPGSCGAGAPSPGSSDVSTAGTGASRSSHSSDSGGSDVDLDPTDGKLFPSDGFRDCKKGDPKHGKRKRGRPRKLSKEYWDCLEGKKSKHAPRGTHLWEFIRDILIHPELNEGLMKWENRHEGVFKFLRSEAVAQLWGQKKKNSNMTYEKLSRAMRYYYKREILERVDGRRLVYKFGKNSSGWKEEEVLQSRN
To be noted: protein: recombinant; tags: N-terminal GST; dsDNA, one strand shown. The essentials: as §1

A further experiment addresses ETV1 (Homo sapiens, UniProt P50549 1-477). To be noted: protein: recombinant; tags: N-terminal GST; dsDNA, one strand shown. The method, boiled down:
as §1

A further experiment deals with T9, ETV3L (Homo sapiens, UniProt Q6ZN32 1-361).
T9 sequence: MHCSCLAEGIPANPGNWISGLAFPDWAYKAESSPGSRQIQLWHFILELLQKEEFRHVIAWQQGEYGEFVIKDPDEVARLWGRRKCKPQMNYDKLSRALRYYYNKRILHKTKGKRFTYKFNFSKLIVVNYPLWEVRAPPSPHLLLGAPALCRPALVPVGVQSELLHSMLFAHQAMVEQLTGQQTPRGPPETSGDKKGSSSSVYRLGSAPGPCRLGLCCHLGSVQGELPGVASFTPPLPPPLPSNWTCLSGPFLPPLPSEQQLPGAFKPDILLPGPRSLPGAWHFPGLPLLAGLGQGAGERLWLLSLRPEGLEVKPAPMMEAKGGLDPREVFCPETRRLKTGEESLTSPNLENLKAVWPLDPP
To be noted: protein: recombinant; tags: N-terminal GST; dsDNA, one strand shown. The method, boiled down:
as §1

For another experiment, the target named is T10, SPDEF (Homo sapiens, UniProt O95238 1-335).
T10 sequence: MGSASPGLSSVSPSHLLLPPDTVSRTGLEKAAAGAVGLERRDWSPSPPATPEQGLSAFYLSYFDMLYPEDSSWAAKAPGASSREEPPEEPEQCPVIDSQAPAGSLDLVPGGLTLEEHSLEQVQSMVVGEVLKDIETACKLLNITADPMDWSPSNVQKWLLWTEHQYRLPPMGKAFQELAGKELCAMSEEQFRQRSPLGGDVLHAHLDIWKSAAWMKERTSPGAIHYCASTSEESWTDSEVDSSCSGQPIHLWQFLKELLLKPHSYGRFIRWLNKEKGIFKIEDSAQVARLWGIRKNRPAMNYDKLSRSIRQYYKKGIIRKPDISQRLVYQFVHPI
To be noted: protein: recombinant; tags: N-terminal GST; dsDNA, one strand shown. The method, boiled down:
as §1

A further experiment concerns the target T11, ETV7 (Homo sapiens, UniProt Q9Y603 1-341).
T11 sequence: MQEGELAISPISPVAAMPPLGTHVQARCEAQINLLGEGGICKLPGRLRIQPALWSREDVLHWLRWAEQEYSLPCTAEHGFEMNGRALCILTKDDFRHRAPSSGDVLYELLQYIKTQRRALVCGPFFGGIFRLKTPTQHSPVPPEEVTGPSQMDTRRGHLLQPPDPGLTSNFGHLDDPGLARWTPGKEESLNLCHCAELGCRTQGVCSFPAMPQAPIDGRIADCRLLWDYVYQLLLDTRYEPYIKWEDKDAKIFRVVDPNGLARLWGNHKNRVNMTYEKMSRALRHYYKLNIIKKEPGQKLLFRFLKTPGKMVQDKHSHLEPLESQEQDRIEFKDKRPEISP
Particulars: protein: recombinant; tags: N-terminal GST; dsDNA, one strand shown. The method, boiled down: as §1

HSF1, sequence (Q00613 whole entry, the tested form may be a part): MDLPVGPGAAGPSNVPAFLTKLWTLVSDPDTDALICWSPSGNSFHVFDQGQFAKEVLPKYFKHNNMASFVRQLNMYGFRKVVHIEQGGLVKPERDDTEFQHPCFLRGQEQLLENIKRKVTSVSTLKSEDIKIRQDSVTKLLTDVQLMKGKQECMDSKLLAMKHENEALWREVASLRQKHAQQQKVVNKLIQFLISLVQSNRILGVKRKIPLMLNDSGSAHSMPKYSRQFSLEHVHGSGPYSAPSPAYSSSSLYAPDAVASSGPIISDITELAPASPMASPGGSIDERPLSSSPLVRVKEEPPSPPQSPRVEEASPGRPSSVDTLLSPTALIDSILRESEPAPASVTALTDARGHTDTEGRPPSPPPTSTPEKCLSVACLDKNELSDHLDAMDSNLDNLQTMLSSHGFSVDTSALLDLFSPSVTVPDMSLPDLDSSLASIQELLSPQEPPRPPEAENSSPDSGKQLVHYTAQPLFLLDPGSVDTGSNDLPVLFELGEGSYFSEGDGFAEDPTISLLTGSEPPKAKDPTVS
ETV1, sequence (P50549 whole entry): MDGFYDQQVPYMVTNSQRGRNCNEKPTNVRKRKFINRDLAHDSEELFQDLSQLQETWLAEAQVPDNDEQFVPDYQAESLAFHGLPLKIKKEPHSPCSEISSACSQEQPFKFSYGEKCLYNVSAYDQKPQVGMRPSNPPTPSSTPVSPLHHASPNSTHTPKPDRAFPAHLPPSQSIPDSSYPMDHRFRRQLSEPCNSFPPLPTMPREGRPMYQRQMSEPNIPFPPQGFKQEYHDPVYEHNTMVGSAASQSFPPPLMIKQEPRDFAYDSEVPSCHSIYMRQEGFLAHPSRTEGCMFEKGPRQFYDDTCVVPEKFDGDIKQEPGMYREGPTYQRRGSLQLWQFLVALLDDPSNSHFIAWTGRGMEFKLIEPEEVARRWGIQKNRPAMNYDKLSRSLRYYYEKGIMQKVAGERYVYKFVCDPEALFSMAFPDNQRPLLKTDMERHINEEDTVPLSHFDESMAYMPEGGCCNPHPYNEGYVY

TTGAGA: the binding signal with HSF1 is 1.06 fold enrichment (6-mer frequency, TF over GST control); in the experiment with SPIC it was 1.02 fold enrichment (6-mer frequency, TF over GST control); with CRX, 1.02 fold enrichment (6-mer frequency, TF over GST control).
For TAGACA, the binding signal with ELK1 was 1.07 fold enrichment (6-mer frequency, TF over GST control); with GABPA, 1.01 fold enrichment (6-mer frequency, TF over GST control); with ELK3, 1.02 fold enrichment (6-mer frequency, TF over GST control); with FEV, 1.02 fold enrichment (6-mer frequency, TF over GST control); in the experiment with HSF1 it was 1.11 fold enrichment (6-mer frequency, TF over GST control); with ELK4 it was 1.11 fold enrichment (6-mer frequency, TF over GST control). Also, the binding signal was 1.01 fold enrichment (6-mer frequency, TF over GST control) with ETV2; 1.01 fold enrichment (6-mer frequency, TF over GST control) in the experiment with ELF3; 1.03 fold enrichment (6-mer frequency, TF over GST control) with CRX; 1.01 fold enrichment (6-mer frequency, TF over GST control) with ETV1; 1.01 fold enrichment (6-mer frequency, TF over GST control) with ETV3L; 1.03 fold enrichment (6-mer frequency, TF over GST control) in the experiment with SPDEF. The binding signal in the experiment with ETV7 is 1.07 fold enrichment (6-mer frequency, TF over GST control).
